According to PubChem BioAssay AID1159580 (chemical genetic matrix, 2015):
Where “and” joins values, the source holds several entries; their conditions need not be identical. Equal values may be shown once. About 2,000 (36%) of roughly 5,500 compounds were called active. Inconclusive results (about 18%) are left out. Rule as the data show it: active = normalized growth mostly below about 0.91 (no sharp cut-off); inconclusive = no clear call, values can overlap the other calls; inactive = mostly above about 0.92. The list shows a part of the results.

Experiment: chemical genetic growth profiling, strain panel (AID 1159580);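 also: tested at 20 µM; growth read once vehicle control cultures reached saturation at 30 °C; 1 = growth at the plate median or of vehicle wells; lower values mean less growth of the strain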
Conditions: S. cerevisiae deletion strains, growth OD

Measured: normalized growth

COC[C@]12CN(C=O)C3[C@@H]4[C@H](OC)C1[C@]3(C1CC3(O)C(OC)C(O)C4(OC(C)=O)C1C3OC(=O)c1ccccc1)[C@@H](OC)C[C@H]2O (stereo not given in full)
inactive: locus YAL021C, strain ccr4, stronger effect = lower value 1.02 | locus YAL026C, strain drs2, stronger effect = lower value 1.01 | locus YAL030W, strain snc1, stronger effect = lower value 1.01 | locus YBL061C, strain skt5, stronger effect = lower value 1.01 | locus YBR009C, strain hhf1, stronger effect = lower value 1.01 | locus YBR021W, strain FUR4, stronger effect = lower value 0.995 | locus YBR023C, strain chs3, stronger effect = lower value 1.01 | locus YBR171W, strain sec66, stronger effect = lower value 1.03 | locus YBR229C, strain ROT2, stronger effect = lower value 1.01 | locus YBR231C, strain swc5, stronger effect = lower value 1.01 | locus YBR279W, strain paf1, stronger effect = lower value 1.01 | locus YCL011C, strain gbp2, stronger effect = lower value 1.01 | locus YCL016C, strain dcc1, stronger effect = lower value 1.01 | locus YCL029C, strain bik1, stronger effect = lower value 0.997 | locus YCL061C, strain MRC1, stronger effect = lower value 1.02 | locus YCL069W, strain vba3, stronger effect = lower value 1.01 | locus YCR088W, strain abp1, stronger effect = lower value 1.01 | locus YDL005C, strain med2, stronger effect = lower value 1.02 | locus YDL035C, strain GPR1, stronger effect = lower value 1.01 | locus YDL040C, strain nat1, stronger effect = lower value 1.01 | locus YDL074C, strain BRE1, stronger effect = lower value 1.03 | locus YDL101C, strain DUN1, stronger effect = lower value 1.02 | locus YDL185W, strain tfp1, stronger effect = lower value 1.01 | locus YDL192W, strain arf1, stronger effect = lower value 1 | locus YDR001C, strain nth1, stronger effect = lower value 1.01 | locus YDR069C, strain doa4, stronger effect = lower value 1.02 | locus YDR101C, strain arx1, stronger effect = lower value 0.99 | locus YDR137W, strain rgp1, stronger effect = lower value 1.01 | locus YDR159W, strain sac3, stronger effect = lower value 1.01 | locus YDR162C, strain NBP2, stronger effect = lower value 1.02 | locus YDR195W, strain ref2 1.01 | locus YDR297W, strain sur2, stronger effect = lower value 1 | locus YDR318W, strain mcm21, stronger effect = lower value 1.01 | locus YDR334W, strain swr1, stronger effect = lower value 1.01 | locus YDR335W, strain msn5, stronger effect = lower value 0.998 | locus YDR388W, stronger effect = lower value 0.998 | locus YDR392W, strain spt3, stronger effect = lower value 1.01 | locus YDR502C, strain sam2, stronger effect = lower value 1.02 | locus YEL003W, strain gim4, stronger effect = lower value 1.01 | locus YEL037C, strain rad23, stronger effect = lower value 1 | locus YEL061C, strain CIN8 (second series), stronger effect = lower value 1 | locus YEL061C, strain CIN8, stronger effect = lower value 1.01 | locus YER015W, strain faa2, stronger effect = lower value 1.01 | locus YER016W, strain bim1, stronger effect = lower value 1.03 | locus YER110C, stronger effect = lower value 1.01 | locus YER111C, strain swi4, stronger effect = lower value 1.01 | locus YER155C, strain BEM2 (second series), stronger effect = lower value 1.03 | locus YER155C, strain BEM2, stronger effect = lower value 0.995 | locus YER167W, strain BCK2, stronger effect = lower value 1.01 | locus YFR010W, strain ubp6, stronger effect = lower value 1.02 | locus YGL078C, strain dbp3, stronger effect = lower value 1.02 | locus YGL086W, strain mad1, stronger effect = lower value 1.01 | locus YGL167C, strain pmr1, stronger effect = lower value 1.02 | locus YGL173C, strain kem1, stronger effect = lower value 1.01 | locus YGL227W, strain vid30, stronger effect = lower value 1.01 | locus YGL240W, strain doc1, stronger effect = lower value 1.01 | locus YGL248W, strain PDE1, stronger effect = lower value 1.02 | locus YGL253W, strain hxk2, stronger effect = lower value 1.02 | locus YGR135W, strain pre9, stronger effect = lower value 1.02 | locus YGR252W, strain gcn5, stronger effect = lower value 1.02 | locus YHR013C, strain ard1, stronger effect = lower value 1.01 | locus YHR027C, strain rpn1, stronger effect = lower value 1.01 | locus YHR030C, strain SLT2, stronger effect = lower value 1 and 1.05 | locus YHR079C, strain IRE1 (second series), stronger effect = lower value 1.01 | locus YHR079C, strain IRE1, stronger effect = lower value 1.04 | locus YHR094C, strain hxt1, stronger effect = lower value 1.01 | locus YHR129C, strain ARP1, stronger effect = lower value 1 | locus YHR142W, strain chs7, stronger effect = lower value 0.999 | locus YHR200W, strain rpn10, stronger effect = lower value 1.01 | locus YIL066C, strain RNR3, stronger effect = lower value 1.01 | locus YIL073C, strain SPO22, stronger effect = lower value 1.04 | locus YIL125W, strain kgd1, stronger effect = lower value 0.999 | locus YIR030C, strain dcg1, stronger effect = lower value 1 | locus YJL092W, strain hpr5, stronger effect = lower value 1.01 | locus YJL095W, strain BCK1 (second series), stronger effect = lower value 1.02 | locus YJL095W, strain BCK1, stronger effect = lower value 1.04 and 1.02 | locus YJL115W, strain asf1, stronger effect = lower value 0.997 | locus YJL129C, strain trk1, stronger effect = lower value 1.02 | locus YJL134W, strain LCB3, stronger effect = lower value 1.01 | locus YJL154C, strain vps35, stronger effect = lower value 1.01 | locus YJL164C, strain tpk1, stronger effect = lower value 1.01 | locus YJL166W, strain qcr8, stronger effect = lower value 1.01 | locus YJL168C, strain set2, stronger effect = lower value 0.997 | locus YJL187C, strain SWE1 (second series), stronger effect = lower value 1.03 | locus YJL187C, strain SWE1, stronger effect = lower value 1.01
